# Source: PubChem BioAssay (Tox21)
# Records with an inconclusive call do not appear. Entries that show only a call come without a potency. More than one record can exist for a structure, and the calls need not agree. Active and inactive are the calls of the source. Unless noted, calls come from the whole dose curve; as a rule, active = well fitted curve in the direction sought with a large enough effect in the repeat runs; inconclusive = weak or mixed curves; inactive = no such curve, though single readings can be large; an effect the other way counts as inactive or inconclusive.
# Columns and labels:
# [1] = qHTS assay to identify aromatase inhibitors - cell viability counter screen (AID 743084); conditions: MCF-7 aro ERE viability, CellTiter-Fluor, 24 h; series mostly up to 70.3 µM;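 note: cells stimulated with testosterone during compound exposure; nearly all actives have a fitted effect of over 55% in size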
# [2] = biological target: Aryl hydrocarbon receptor (Homo sapiens) (UniProt P35869); assay: qHTS assay to identify small molecule that activate the aryl hydrocarbon receptor (AhR) signaling pathway (AID 743085); conditions: HepG2 AhR-luc (HG2L7.5c1), luciferase, 24 h; series mostly up to 70.3 µM; note: nearly all actives have a fitted effect of over 15% in size; note: potency is the fitted concentration of half-maximal effect;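 for activation: HG2L7.5c1 human HepG2 liver cells with stably integrated DRE-driven firefly reporter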
# Method in brief: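 Stably transfected human liver carcinoma cells (HG2L7.5c1; 20 DRE-firefly luciferase) were incubated 5 h, dosed, and kept 24 h at 37C. Agonism was scored from increased luciferase luminescence.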
# [3] = qHTS assay to identify small molecule that activate the aryl hydrocarbon receptor (AhR) signaling pathway - cell viability counter screen (AID 743086); conditions: HepG2-AhR-luc viability, CellTiter-Fluor, 24 h; series mostly up to 70.3 µM;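 note: HepG2 liver cells carrying the AhR DRE luciferase reporter; nearly all actives have a fitted effect of over 45% in size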
# Method in brief: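 HepG2-AhR-luc (HG2L7.5c1) cells, 4000/well, were preincubated 5 h at 37C, exposed to compound in qHTS format for 24 hr at 37C, then given CellTiter-Fluor for 30 min; viability was read as fluorescence in the reporter wells.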
# [4] = biological target: Peroxisome proliferator-activated receptor gamma (Homo sapiens) (UniProt P37231); assay: qHTS assay to identify small molecule agonists of the peroxisome proliferator-activated receptor gamma (PPARg) signaling pathway (AID 743094; active = well fitted activation curve with a large enough effect in the signal ratio in the repeat runs, not every such curve was filed as active; the % refers to the signal ratio); conditions: HEK293H PPARg-UAS-bla, beta-lactamase FRET ratio, 17 h; series mostly up to 57 µM
# Method in brief: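 Cell-based bla reporter, HEK293H background, PPARg-driven UAS. Pre-incubation 5 h, 37C, 5% CO2. Compound 17 h, 37C. Substrate 1 h RT; fluorescence.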
# [5] = qHTS assay to identify small molecule antagonists of the peroxisome proliferator-activated receptor gamma (PPARg) signaling pathway - cell viability counter screen (AID 743194); conditions: PPARg-bla HEK293H viability, CellTiter-Glo luminescence, 17 h, co-treated with 50 nM rosiglitazone; series mostly up to 62.6 µM; note: nearly all actives have a fitted effect of over 55% in size
# Method in brief: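 PPARg-UAS-bla HEK293H cells were plated, rested 5 h at 37 C, then treated with compounds plus rosiglitazone (50 nM final) for 17 h at 37 C; viability was then read by CellTiter-Glo luminescence after 30 min at room temperature.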
# [6] = qHTS assay for small molecule agonists of the antioxidant response element (ARE) signaling pathway (AID 743202; active = well fitted activation curve with a large enough effect in the signal ratio in the repeat runs, not every such curve was filed as active; the % refers to the signal ratio; note: potency is the fitted concentration of half-maximal effect); conditions: HepG2 ARE-bla reporter, beta-lactamase FRET, 16 h; series mostly up to 73.3 µM
# Method in brief: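 Following a 16 h, 37 C exposure of reporter HepG2 cells (ARE-driven beta-lactamase, 2,000 cells/well) to compounds, FRET substrate was applied for 2 h at room temperature and fluorescence intensity recorded.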
# [7] = qHTS assay for small molecule agonists of the antioxidant response element (ARE) signaling pathway - cell viability counter screen (AID 743203; calls by dose curve; note: nearly all actives have a fitted effect of over 55% in size); conditions: ARE-bla HepG2 viability, CellTiter-Glo luminescence, 16 h; series mostly up to 73.3 µM
# Method in brief: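 Measured in the same wells as the beta-lactamase ARE reporter, this read-out is CellTiter-Glo luminescence from HepG2 ARE-bla cells given compounds for 16 hrs.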
# [8] = qHTS assay for small molecule activators of the heat shock response signaling pathway - cell viability counter screen (AID 743209); conditions: HSE-bla HeLa viability, CellTiter-Glo luminescence, 5 h; series mostly up to 62.6 µM; note: nearly all actives have a fitted effect of over 50% in size
# Method in brief: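 Same-well multiplex: after 2.5 h room-temperature incubation with LiveBLAzer B/G substrate and fluorescence reading, CellTiter-Glo reagent was added to HSE-bla HeLa cells that had received compound for 5 h at 37 C; luminescence read after 30 min.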
# [9] = qHTS assay for small molecule activators of the heat shock response signaling pathway (AID 743210; active = well fitted activation curve with a large enough effect in the signal ratio in the repeat runs, with a control signal flat, not every such curve was filed as active; the % refers to the signal ratio); conditions: HeLa HSE-bla reporter, beta-lactamase ratio, 5 h; series mostly up to 62.6 µM
# Method in brief: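 Heat shock element–beta-lactamase HeLa reporter cells; qHTS with compounds for 5 h at 37 C; detection by FRET substrate fluorescence after 2.5 h at RT.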
# [10] = biological target: Peroxisome proliferator-activated receptor gamma (Homo sapiens) (UniProt P37231); assay: qHTS assay to identify small molecule antagonists of the peroxisome proliferator-activated receptor gamma (PPARg) signaling pathway (AID 743191; calls by dose curve; note: nearly all actives have a fitted effect of over 30% in size); conditions: HEK293H PPARg-UAS-bla, beta-lactamase ratio, antagonist, 17 h; series mostly up to 62.6 µM
# Method in brief: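 GeneBLAzer PPARg UAS-bla HEK293H cells carrying a UAS-driven beta-lactamase reporter were plated at 3000 cells/well, preincubated 5 h at 37C, then given compound for 17 h at 37C; LiveBLAzer B/G FRET substrate was read after 1 h at room temperature.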
# Sequence of Aryl hydrocarbon receptor (Homo sapiens) (P35869 whole entry, looked up): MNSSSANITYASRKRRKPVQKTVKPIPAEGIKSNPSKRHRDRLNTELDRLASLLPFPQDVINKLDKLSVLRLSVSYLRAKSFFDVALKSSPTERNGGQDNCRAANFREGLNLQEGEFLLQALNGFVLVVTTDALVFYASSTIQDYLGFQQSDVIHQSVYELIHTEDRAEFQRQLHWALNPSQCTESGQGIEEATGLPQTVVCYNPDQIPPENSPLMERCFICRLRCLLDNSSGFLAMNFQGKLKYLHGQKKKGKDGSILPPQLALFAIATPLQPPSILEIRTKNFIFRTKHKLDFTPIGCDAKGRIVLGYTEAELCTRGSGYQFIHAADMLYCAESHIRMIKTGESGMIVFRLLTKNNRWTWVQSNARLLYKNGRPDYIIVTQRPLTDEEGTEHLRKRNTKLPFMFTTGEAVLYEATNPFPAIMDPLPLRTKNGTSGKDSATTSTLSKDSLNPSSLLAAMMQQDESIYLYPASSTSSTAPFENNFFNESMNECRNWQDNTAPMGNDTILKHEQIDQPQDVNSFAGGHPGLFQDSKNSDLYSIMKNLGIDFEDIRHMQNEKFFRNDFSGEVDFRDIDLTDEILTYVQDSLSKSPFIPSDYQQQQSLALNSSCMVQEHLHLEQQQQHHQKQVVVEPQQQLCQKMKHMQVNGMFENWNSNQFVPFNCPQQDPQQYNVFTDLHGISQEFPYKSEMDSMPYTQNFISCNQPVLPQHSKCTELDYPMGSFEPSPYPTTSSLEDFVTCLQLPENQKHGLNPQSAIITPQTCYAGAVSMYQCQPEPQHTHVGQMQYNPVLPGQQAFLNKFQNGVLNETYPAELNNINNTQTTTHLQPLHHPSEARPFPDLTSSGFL
# Sequence of Peroxisome proliferator-activated receptor gamma (Homo sapiens) (P37231 whole entry, looked up): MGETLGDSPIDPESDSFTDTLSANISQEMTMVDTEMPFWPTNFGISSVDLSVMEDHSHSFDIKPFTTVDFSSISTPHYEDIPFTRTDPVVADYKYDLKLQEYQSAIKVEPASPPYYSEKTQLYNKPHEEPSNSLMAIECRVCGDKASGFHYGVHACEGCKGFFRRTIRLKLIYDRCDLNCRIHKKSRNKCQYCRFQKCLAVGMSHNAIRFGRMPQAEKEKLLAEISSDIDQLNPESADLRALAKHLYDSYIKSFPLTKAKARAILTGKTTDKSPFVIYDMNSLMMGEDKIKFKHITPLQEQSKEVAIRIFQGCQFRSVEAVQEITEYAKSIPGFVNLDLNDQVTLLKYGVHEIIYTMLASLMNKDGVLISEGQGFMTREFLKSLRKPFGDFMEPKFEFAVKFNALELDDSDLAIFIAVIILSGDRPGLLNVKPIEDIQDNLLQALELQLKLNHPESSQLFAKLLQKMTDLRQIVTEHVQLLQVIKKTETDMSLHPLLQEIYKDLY
SMILES,Potency [1],Potency [2],Potency [3],outcome [4],outcome [5],Potency [6],outcome [7],outcome [8],outcome [9],Potency [10]
CC(C)OC(=O)CCCCC(=O)OC(C)C,inactive,54.6 µM (active),inactive,inactive,inactive,30.7 µM (active),inactive,inactive,inactive,
CCCCCCCCC(=O)Cl,inactive,inactive,inactive,inactive,inactive,,,inactive,inactive,
CCO[Si](CCCS)(OCC)OCC,inactive,inactive,inactive,inactive,inactive,inactive,inactive,inactive,inactive,
O=C(O)c1ccc(Cl)cc1Cl,inactive,inactive,inactive,inactive,inactive,,inactive,inactive,inactive,
CCCC/C=C\CCCCCCCCCC=O,inactive,inactive,inactive,inactive,inactive,,inactive,inactive,inactive,
CCCCCCCCC1CCC(=O)O1 (stereo not given),inactive,inactive,inactive,inactive,inactive,,inactive,inactive,inactive,
COc1ccc2c(c1)C(=O)N(CCc1ccc(S(=O)(=O)NC(=O)NC3CCCCC3)cc1)C(=O)C2(C)C,inactive,inactive,inactive,inactive,inactive,,inactive,inactive,,
CCCC/C=C/C=C\C=O,inactive,inactive,inactive,inactive,inactive,,inactive,inactive,,
CO[C@@H]1[C@@H](OC(N)=O)[C@@H](O)[C@H](Oc2ccc3c(O)c(NC(=O)c4ccc(O)c(CC=C(C)C)c4)c(=O)oc3c2C)OC1(C)C,inactive,inactive,inactive,,inactive,inactive,inactive,inactive,inactive,
C=C(C)C(=O)OCCN(CC)CC,inactive,inactive,inactive,inactive,inactive,inactive,inactive,,inactive,
COc1ccc(S(=O)(=O)N2c3ccc(Cl)cc3[C@@](O)(c3ccccc3Cl)[C@H]2C(=O)N2CCC[C@@H]2C(N)=O)cc1OC,inactive,inactive,inactive,,inactive,inactive,inactive,inactive,,inactive
CCCCN,inactive,inactive,inactive,inactive,inactive,,,inactive,,
CC(=O)NCc1c(I)c(NC(C)=O)c(I)c(C(=O)O)c1I,inactive,inactive,inactive,inactive,inactive,inactive,inactive,inactive,inactive,
CC(C)CC(C)CC(C)CC(C)COC(=O)c1ccccc1C(=O)OCC(C)CC(C)CC(C)CC(C)C (stereo not given),inactive,inactive,inactive,inactive,inactive,inactive,inactive,inactive,inactive,
CC(C)=O,inactive,inactive,inactive,inactive,inactive,inactive,inactive,inactive,inactive,
NS(=O)(=O)c1ccc(NC(=O)CCC(=O)O)cc1,inactive,inactive,inactive,inactive,inactive,inactive,inactive,inactive,inactive,
COc1ccc(-c2cc(=O)c3c(O)cc(O[C@@H]4O[C@H](CO[C@@H]5O[C@@H](C)[C@H](O)[C@@H](O)[C@H]5O)[C@@H](O)[C@H](O)[C@H]4O)cc3o2)cc1O,inactive,29.8 µM (active),inactive,inactive,inactive,,inactive,inactive,inactive,
Cc1cccc2nccnc12,inactive,inactive,inactive,inactive,inactive,,inactive,inactive,inactive,
CC(C)(C)c1cc(CCC(=O)NN)cc(C(C)(C)C)c1O,inactive,inactive,inactive,inactive,inactive,inactive,inactive,inactive,inactive,
Cc1ccsc1/C=C/C1=NCCCN1C,inactive,inactive,inactive,inactive,inactive,,,inactive,,
O=C(O)C(=O)Cc1ccccc1,inactive,inactive,inactive,,,27.3 µM (active),inactive,inactive,inactive,inactive
CCCN1C[C@H](CSC)C[C@@H]2c3cccc4[nH]cc(c34)C[C@H]21,inactive,inactive,inactive,,inactive,inactive,inactive,inactive,inactive,inactive
Cc1cc(NC(=O)C2=C(O)c3ccccc3S(=O)(=O)N2C)no1,inactive,inactive,inactive,inactive,inactive,inactive,,inactive,inactive,

SMILES,Potency [1],Potency [2],Potency [3],outcome [4],outcome [5],Potency [6],outcome [7],outcome [8],outcome [9],Potency [10]
CNS(=O)(=O)CCc1ccc2[nH]cc(C3CCN(C)CC3)c2c1,inactive,inactive,inactive,inactive,inactive,inactive,,inactive,inactive,
CC1=CCC(C(C)C)=CC1,inactive,inactive,inactive,inactive,inactive,inactive,inactive,inactive,inactive,
CCCCCCCCCCCCCC,inactive,inactive,inactive,inactive,inactive,,inactive,inactive,,
COc1ccc(Br)c(C)c1,inactive,inactive,inactive,inactive,inactive,inactive,inactive,inactive,inactive,
Oc1cn2c(n1)Nc1ccc(Cl)c(Cl)c1C2,inactive,23.7 µM (active) and inactive,inactive,inactive,inactive,,inactive,inactive,,
CCCCOCCOC(=O)COc1nc(Cl)c(Cl)cc1Cl,inactive,inactive,inactive,inactive,inactive,,inactive,inactive,inactive,
COc1cc2c(cc1OC)[C@@H]1CC(=O)[C@@H](CC(C)C)CN1CC2,inactive,,inactive,inactive,inactive,inactive,inactive,inactive,,inactive
N[C@@H](CCC(=O)Nc1ccc([N+](=O)[O-])cc1)C(=O)O,inactive,inactive,,,inactive,inactive,inactive,inactive,,
CCOC(=O)CC(=O)c1ccccc1,inactive,,inactive,inactive,inactive,inactive,inactive,inactive,inactive,inactive
O=C(O)Cc1cn(-c2ccccc2)nc1-c1ccc(Cl)cc1,inactive,inactive,inactive,,inactive,,inactive,inactive,,
CCCCCCOc1ccccc1C(N)=O,inactive,,inactive,inactive,inactive,,inactive,inactive,inactive,inactive
Cc1cccc(C)c1OCC(C)N (stereo not given),inactive,,inactive,inactive,inactive,,inactive,inactive,,inactive
NC(CO)C(=O)NNCc1ccc(O)c(O)c1O (stereo not given),inactive,,inactive,inactive,inactive,,inactive,inactive,inactive,inactive
On1nnc2ccccc21,inactive,,inactive,inactive,inactive,inactive,inactive,inactive,inactive,inactive
CCCCNc1ccc(C(=O)OCCN(C)C)cc1,inactive,inactive,inactive,,inactive,,,inactive,inactive,
CC(C)(C)OC(=O)c1ccc(O)cc1,inactive,,inactive,inactive,inactive,,inactive,inactive,inactive,inactive
Nc1ccc(S(=O)(=O)Nc2ccc(Cl)nn2)cc1,inactive,,inactive,inactive,inactive,,inactive,inactive,inactive,inactive
Cc1ccc(S(=O)(=O)O)c(C)c1,inactive,,inactive,inactive,inactive,inactive,inactive,inactive,inactive,inactive
O=C(O)c1cc(Br)c(O)c(Br)c1,inactive,,inactive,inactive,inactive,inactive,inactive,inactive,,inactive
Nc1ccc2cc(S(=O)(=O)O)cc(O)c2c1,inactive,27.1 µM (active),,inactive,inactive,,inactive,inactive,inactive,inactive
c1ccc2c(c1)ccc1c3ccccc3ccc21,inactive,,inactive,inactive,inactive,24.8 µM (active),inactive,inactive,inactive,inactive
O=C(O)Cc1ccc(Cl)cc1Cl,inactive,inactive,,inactive,inactive,inactive,inactive,inactive,inactive,inactive
CC1=C(C(=O)O)N2C(=O)[C@@H](NC(=O)[C@H](N)c3ccc(O)cc3)[C@H]2SC1,inactive,inactive,inactive,,inactive,,inactive,inactive,,
